Sampled rows, rich in hits. Any-hit rate of the full collection: about 2.5%.
HDAC3 inhib = blocks human histone deacetylase 3; hit rate 0.15% among 320,000; recombinant HDAC3, fluorogenic peptide/trypsin coupled, fluorescence; AID 2718; O15379; inhibition, % at 8.3 µM; in the data active = inhibition above about 26%, passing the limit was not always enough; inconclusive = no clear call, values can overlap the other calls
PHOSPHO1 inh = blocks human PHOSPHO1 phosphatase activity; recombinant PHOSPHO1, absorbance phosphatase assay; inhibition, % at 13.3 µM; hit rate 1.1% among 290,000; Q8TCT1; in the data active = inhibition above about 60%
M18AAP inhibitor = PfM18AAP enzyme inhibition | AID 1822 | inhibition, % at 7.35 µM | recombinant PfM18AAP, H-Glu-NHMec fluorogenic cleavage | hit rate 1.2% among 290,000;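 active = inhibition above the campaign mean inhibition over all tested compounds plus 3 SD, cut at about 28% in these data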;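 note: 0% = plate median of test compound wells and 100% = 2 mM ZnCl2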
p97 ATPase inh = blocks human p97 ATPase activity. recombinant p97 ATPase, Kinase-Glo ATP luminescence, 3 h. hit rate 0.42% among 220,000. P55072. inhibition, % at 8 µM. AID 1481; in the data active = inhibition above about 15%;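 note: 0% = DMSO vehicle and 100% = wells lacking enzyme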
Target sequence (P55072 whole entry, looked up): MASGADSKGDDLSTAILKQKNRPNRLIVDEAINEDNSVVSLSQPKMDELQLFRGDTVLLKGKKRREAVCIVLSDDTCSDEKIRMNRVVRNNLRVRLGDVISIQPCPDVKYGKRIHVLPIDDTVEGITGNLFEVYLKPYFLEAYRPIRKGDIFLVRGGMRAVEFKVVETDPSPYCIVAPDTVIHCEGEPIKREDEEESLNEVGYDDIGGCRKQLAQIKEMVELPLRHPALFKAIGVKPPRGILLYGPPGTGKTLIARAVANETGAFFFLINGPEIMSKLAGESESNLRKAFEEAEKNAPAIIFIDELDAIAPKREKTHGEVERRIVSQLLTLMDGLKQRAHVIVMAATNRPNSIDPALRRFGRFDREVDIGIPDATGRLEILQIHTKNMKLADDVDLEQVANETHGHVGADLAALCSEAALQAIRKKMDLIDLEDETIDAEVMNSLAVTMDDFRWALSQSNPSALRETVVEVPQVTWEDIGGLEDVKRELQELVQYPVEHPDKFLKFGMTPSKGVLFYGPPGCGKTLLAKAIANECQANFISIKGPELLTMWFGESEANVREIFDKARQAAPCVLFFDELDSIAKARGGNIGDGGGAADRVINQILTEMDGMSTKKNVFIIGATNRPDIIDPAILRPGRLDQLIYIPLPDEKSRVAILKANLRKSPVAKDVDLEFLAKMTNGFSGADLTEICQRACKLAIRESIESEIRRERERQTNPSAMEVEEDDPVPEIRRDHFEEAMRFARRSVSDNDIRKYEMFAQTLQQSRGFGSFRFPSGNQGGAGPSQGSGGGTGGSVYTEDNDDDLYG
SUMO HTRF inh = SUMOylation inhibition | P63279 | HTRF SUMOylation assay, SAE1/SAE2 + UBC9, in vitro | inhibition, % at 35 µM | hit rate 0.36% among 290,000 | AID 2006; in the data active = inhibition above about 50%, passing the limit was not always enough; inconclusive = no clear call, values can overlap the other calls
G6PDH counter = inhibits Leuconostoc G6PDH, flagging false hits in G6PDH-based assays | Purified L. mesenteroides G6PDH, diaphorase/resazurin coupled fluorescence, 45 min | inhibition, % at 5 µM | hit rate 0.12% among 200,000 | AID 1020; in the data active = inhibition above about 50%
Starred values were filed as active, the others as inactive.

How did Cc1ccnc2nc(C(=O)OC(C)C(=O)NCc3ccccc3)nn12 (configuration not stated) do in these assays?
HDAC3 inhib: -2.9

What do the screens show for `CCOC(=O)C1=C(CSc2nc3c(cc2C#N)CN(C)CC3)OC(N)=C(C#N)C1c1ccc(Cl)cc1` (configuration not stated)?
HDAC3 inhib: 2.7; PHOSPHO1 inh: 66.7*; M18AAP inhibitor: 17.9; p97 ATPase inh: -2.1; SUMO HTRF inh: 23.3; G6PDH counter: 2.9

How did CCOC(=O)CSC1=C(C#N)C(=O)NC(c2ccc(OC)cc2)S1 (configuration not stated) do in these assays?
HDAC3 inhib: 11.7; PHOSPHO1 inh: 87.4*; M18AAP inhibitor: -4.0; p97 ATPase inh: -9.4; SUMO HTRF inh: 30.4; G6PDH counter: -0.5

How did Cc1ccc(NC(=S)NNC(=O)Cn2nc(C(F)F)cc2C(F)F)cc1 do in these assays?
HDAC3 inhib: 0.8; PHOSPHO1 inh: -2.7; M18AAP inhibitor: 23.6; p97 ATPase inh: -6.0; SUMO HTRF inh: -2.8; G6PDH counter: 2.9

How did COC(=O)c1cn(C(=O)c2cc(OC)cc(OC)c2)c2ccccc12 do in these assays?
HDAC3 inhib: 10.7; PHOSPHO1 inh: 34.8; M18AAP inhibitor: -0.6; SUMO HTRF inh: -1.2

How did Cc1cc(Br)ccc1N=C1NC(=O)CS1 do in these assays?
HDAC3 inhib: -3.8; PHOSPHO1 inh: -15.7; M18AAP inhibitor: 29.6*; SUMO HTRF inh: 5.5

What do the screens show for `CCCCC[n+]1cccc2c3ccccc3ccc21`?
HDAC3 inhib: -10.9; PHOSPHO1 inh: 59.3; M18AAP inhibitor: -14.4; p97 ATPase inh: 7.2; SUMO HTRF inh: 4.3; G6PDH counter: 3.9

What do the screens show for `Cc1c(CNCC(C)c2ccccc2)c(C(=O)O)c(C)n1Cc1ccccc1` (configuration not stated)?
HDAC3 inhib: inconclusive; PHOSPHO1 inh: -9.7; M18AAP inhibitor: 4.6; p97 ATPase inh: -2.6; SUMO HTRF inh: -10.6; G6PDH counter: 5.7

What do the screens show for `CC(O)CNc1nc2ccccc2n1CC(=O)NCC(F)(F)F` (configuration not stated)?
HDAC3 inhib: 3.5; PHOSPHO1 inh: 73.2*; M18AAP inhibitor: -3.1; p97 ATPase inh: 3.7; SUMO HTRF inh: 9.0; G6PDH counter: 2.6

What do the screens show for `Oc1ccc2ccccc2c1C=Nc1ccc(Cl)cn1`?
HDAC3 inhib: inconclusive; PHOSPHO1 inh: 24.7; M18AAP inhibitor: 5.8; p97 ATPase inh: -0.2; SUMO HTRF inh: 54.9; G6PDH counter: 57.7*

How did Cc1ccccc1Nc1nc(CSc2nnnn2-c2ccccc2)cs1 do in these assays?
HDAC3 inhib: -0.9; PHOSPHO1 inh: 95.4*; M18AAP inhibitor: 6.5; p97 ATPase inh: 2.5; SUMO HTRF inh: -4.3; G6PDH counter: -8.1

What do the screens show for `COc1ccc(CCNC(=O)c2cc3c(=O)n4ccccc4nc3n(Cc3ccco3)c2=N)cc1OC`?
HDAC3 inhib: 0.0; PHOSPHO1 inh: 21.8; M18AAP inhibitor: 4.2; SUMO HTRF inh: 17.2

What do the screens show for `O=C(NN1CCOCC1)c1ccc(Cl)c([N+](=O)[O-])c1`?
HDAC3 inhib: -1.3; PHOSPHO1 inh: 36.4; M18AAP inhibitor: -3.4; SUMO HTRF inh: -11.0

Results for O=C(O)C1(c2ccccc2)CCN(S(=O)(=O)c2ccc(Br)cc2)CC1 ?
HDAC3 inhib: 4.3; PHOSPHO1 inh: 8.5; M18AAP inhibitor: -6.7; SUMO HTRF inh: 9.8

Results for COCC1CCCN(C(=O)c2cc(COc3ccc4ncccc4c3)on2)C1 (configuration not stated) ?
HDAC3 inhib: -5.6; PHOSPHO1 inh: 4.5; M18AAP inhibitor: 7.3; SUMO HTRF inh: -6.3

Results for Nc1c(-c2ccccc2)cnn1-c1cccc([N+](=O)[O-])c1 ?
HDAC3 inhib: 5.4; PHOSPHO1 inh: 64.6*; M18AAP inhibitor: -6.8; p97 ATPase inh: 1.6; SUMO HTRF inh: 20.9; G6PDH counter: 5.6

How did COc1ccc(C(=O)c2c3ccc(C(F)(F)F)cc3[n+]([O-])n2CCCN)cc1 do in these assays?
HDAC3 inhib: 4.6

Results for NS(=O)(=O)c1ccc2nc(NC(=O)Nc3ccc(F)cc3)sc2c1 ?
HDAC3 inhib: -3.3; PHOSPHO1 inh: 24.0; M18AAP inhibitor: -4.2; SUMO HTRF inh: 3.0

How did Cc1c(OC(=O)c2ccc([N+](=O)[O-])cc2)c2c(c[n+]1C)COC(C)(C)OC2 do in these assays?
HDAC3 inhib: 13.5; PHOSPHO1 inh: 102.6*; M18AAP inhibitor: 5.8; p97 ATPase inh: 5.6; SUMO HTRF inh: -3.8; G6PDH counter: 2.5

What do the screens show for `CCOC(=O)c1ccc(-n2c(N)c(C(=O)NCC3CCCO3)sc2=S)cc1` (configuration not stated)?
HDAC3 inhib: -2.2; PHOSPHO1 inh: 75.7*; M18AAP inhibitor: 14.0; p97 ATPase inh: -6.3; SUMO HTRF inh: 27.0; G6PDH counter: 9.7

What do the screens show for `O=c1c(C(c2ccc(O)cc2)c2c(O)nc3n(c2=O)CCCS3)c(O)nc2n1CCCS2`?
HDAC3 inhib: -10.6; PHOSPHO1 inh: 64.6*; M18AAP inhibitor: 3.2; p97 ATPase inh: 0.8; SUMO HTRF inh: -0.9; G6PDH counter: -0.1

Results for COCCSc1nnc(NC(=O)CCS(=O)(=O)c2ccccc2)s1 ?
HDAC3 inhib: -7.2; PHOSPHO1 inh: 34.8; M18AAP inhibitor: -2.7; SUMO HTRF inh: 8.4

What do the screens show for `COc1ccc(NC(=S)Nc2ccc(OC)cc2OC)c(OC)c1`?
HDAC3 inhib: 1.2; PHOSPHO1 inh: 64.1*; M18AAP inhibitor: 0.7; p97 ATPase inh: 3.9; SUMO HTRF inh: 14.0; G6PDH counter: 10.3

How did COc1cccc(-c2cc(C(=O)NCc3ccco3)c3ccccc3n2)c1 do in these assays?
HDAC3 inhib: 5.6; PHOSPHO1 inh: 19.3; M18AAP inhibitor: 6.8; SUMO HTRF inh: 13.5

How did CC[C@@]1(O)C(=O)OCc2c1cc1n(c2=O)Cc2cc3c(CN(C)C)c(O)ccc3nc2-1 do in these assays?
HDAC3 inhib: -4.1

How did CN(C)CCCC(C)(O)C(C)(C)c1ccccc1 (configuration not stated) do in these assays?
HDAC3 inhib: -0.4; PHOSPHO1 inh: 2.1; M18AAP inhibitor: -3.6; p97 ATPase inh: 14.6*; SUMO HTRF inh: 4.7; G6PDH counter: 1.3

How did Cc1ccc(S(=O)(=O)NNc2ccccc2)c(C)c1 do in these assays?
HDAC3 inhib: 2.6; PHOSPHO1 inh: 75.9*; M18AAP inhibitor: -8.2; p97 ATPase inh: 4.4; SUMO HTRF inh: 6.4; G6PDH counter: 7.9

How did Cc1cccc(Nc2nc(-c3ccccn3)cs2)n1 do in these assays?
HDAC3 inhib: 4.3; PHOSPHO1 inh: 71.4*; M18AAP inhibitor: 2.6; p97 ATPase inh: -4.5; SUMO HTRF inh: 1.7; G6PDH counter: 24.0

Results for COc1ccc(/C(C)=N/NC(=O)CNC(=O)C(c2ccccc2)c2ccccc2)c(OC)c1 ?
HDAC3 inhib: 11.9; PHOSPHO1 inh: 14.6; M18AAP inhibitor: 0.9; SUMO HTRF inh: -16.2

How did Cc1ccc(S(=O)(=O)N2CCOCC2)cc1C(=O)OC(C)C(=O)c1ccccc1 (configuration not stated) do in these assays?
HDAC3 inhib: 2.2

What do the screens show for `C=CCN1c2ccccc2C(=O)CS1(=O)=O`?
HDAC3 inhib: 8.0

Screens as filed in PubChem.
